Molecules are shown by their SMILES. Hit rate of the full screen: of about 340,000 compounds, about 1,200 (0.35%) were called active. This excerpt belongs to a sample that is enriched for actives. Unmarked numbers belong to inactive results. No stated cut-off is given here; in the data, active means inhibition above about 50% (passing the limit was not always enough); inconclusive means no clear call, values can overlap the other calls; inactive means below about 31%.

By inhibition is commonly meant the relative decrease from the control value, in per cent.

The nature of the assay: blockers of Vif multimerization in cells – imaging, HEK293T, single point, primary screen (AID 602346). As to conditions: Vif self-association by quenched fluorescence, 24 h, at 7.49 µM, hits give high values.
As to `Cc1ccc(C(=O)NC(=S)NCCN2CCOCC2)cc1`, the inhibition was 50.2% (active).
For `COC(=O)c1ccc(NCC(=O)c2ccccc2)cc1` the value was 3.71%; for `FC(F)(F)c1nnc2ccc(N3CCN(c4ccccc4)CC3)nn12`, 19.6%.
To `O=C(O)c1ccc(N/N=C/c2cn(-c3ccccc3)nc2-c2cccs2)cc1` belongs -6.33%; to `O=C1[C@H]2[C@@H](c3ccc(C(F)(F)F)cc3)N[C@]3(CCCN(Cc4ccc(Cl)cc4)C3=O)[C@H]2C(=O)N1Cc1ccccc1`, 2.09%.
On to `CC[C@@H]1Cc2cc(O)ccc2C2=C1c1ccc(O)cc1C[C@H]2CC`, for which the inhibition was 85.1% (active).
To `O=C(NCc1nnnn1-c1ccc(Cl)cc1)c1ccc([N+](=O)[O-])o1` belongs 6.82%; to `OC[C@@H]1CN(Cc2ccncc2)C[C@H](n2cnc3c(N4CCN(c5ccccc5)CC4)ncnc32)O1`, -25.2%.
Turning to `CCCNC(=O)C1(C)CCN(Cc2ccc(Cl)c(Cl)c2)C1` (centres undefined), the inhibition is 3.78%.
To `CC1(C(=O)Nc2cccc(Oc3ccccc3)c2)CCN1Cc1ccccc1Cl` (centres undefined) belongs 1.11%; to `COc1ccc(CC(NC(C)=O)C(=O)N2CCN(C(=O)Nc3cccc(Cl)c3)CC2)cc1OC` (centres undefined), 50.1% (active).
For `O=C(NC(c1ccc(Cl)cc1)c1cnccn1)C1CCN(Cc2ccc(Cl)cc2)CC1` (centres undefined) the value was 26.5%; for `CCN(CC)C(=O)C1=C(C)N(Cc2ccc(C(C)(C)C)cc2)C(=O)C(CC(=O)NCc2cccc3ccccc23)C1` (centres undefined), -1.52%; for `COc1ccc(CC(N)c2csc(NC(=O)NC(c3ccccc3)c3ccccc3)n2)cc1` (centres undefined), 2.09%.
Turning to `NC1=CC(=O)C(=O)c2cccnc21`, the inhibition is -1.29%.
For `CCN(CC)CCn1c2ccc(Cl)cc2c2nc(C)sc21` the value was 16.1%.
For `COc1ccc(CC(N)c2csc(NC(=O)Cc3ccccc3)n2)cc1` (centres undefined) the value was -11.3%; for `Nc1nnc2c(C(F)(F)F)nc3ccccc3n12`, 44%; for `COc1ccc(-c2nc3cnccn3c2NC2CCCCC2)cc1-c1cccc(Cl)c1`, 51.8% (active).
To `O=C(Nc1ccc2oc(-c3ccccc3F)nc2c1)c1ccco1` belongs 4.71%; to `COc1ccc(OC)c(C(=O)NC2CCCc3c2cnn3-c2cc(C)cc(C)c2)c1` (centres undefined), -9.82%; to `Cc1ccc(S(=O)(=O)N2C[C@H]3n4c(=O)ccc(=O)n4C[C@H](OC(=O)NC4CCCC4)[C@@]3(O)C2)cc1`, -13.2%.
For the molecule `CC(CN1CCOCC1)OC(=O)c1ccc(Cl)cc1Cl` (centres undefined), the inhibition was 4.38%.
To `COc1ccc(C2CC(c3ccc([N+](=O)[O-])cc3)=NN2C(C)=O)cc1` (centres undefined) belongs 1.95%; to `O=C(c1ccco1)N1CCN(C(=O)C2c3ccccc3Oc3ccccc32)CC1`, 2.39%.
For the molecule `FC(F)(F)c1nnc2c3ccccc3c(Cl)nn12`, the inhibition is 78.3% (active).
To `C=C(C)C(=O)O[C@H]1C/C(C)=C\C(=O)/C=C(\C)[C@H](O)[C@@H]2OC(=O)C(=C)[C@@H]21` belongs 136% (active); to `Cc1ccc(NC(=O)Cn2sc3ccccc3c2=O)cc1`, 4.93%.
Regarding `CC(=O)Nc1cc(-c2ccccc2F)cn2c(-c3cccc(C(F)(F)F)c3)cnc12`, the inhibition was -25.4%.
To `COc1ccc(C(NC(=O)C2CCN(CCCc3ccccc3)CC2)c2cccs2)cc1` (centres undefined) belongs 14.2%.
For `CC(=O)NC(Cc1c[nH]c2ccccc12)C(=O)NCCc1ccccc1` (centres undefined) the value was 50.4% (active); for `COc1ccc(/C=C/C(=O)c2c(O)cc(OC)cc2OC)cc1`, -16.7%.
As to `CC1(C(=O)Nc2cccc3cccnc23)CCN1C(=O)CCC1CCCC1` (centres undefined), the inhibition was -1.65%.
For `COc1ccc(C(CNC(=O)COc2ccccc2OC)N2CCCCC2)cc1` (centres undefined) the value was -2.23%; for `Cc1ccc(C(=O)N/C(=C\c2ccc(F)cc2)C(=O)NCCN2CCOCC2)cc1`, 4.18%; for `CC1(C)CC(=O)C=C(NCCCNC2CCCCC2)C1`, -5.64%.
To `CC(=O)N(CC(O)CO)c1c(I)c(C(=O)NCC(O)CO)c(I)c(C(=O)NCC(O)CO)c1I` (centres undefined) belongs 62% (active); to `COc1ccc(CNC(=O)c2ccc(-c3cccnc3)c3ccoc23)cc1OC`, -16.6%.
For `C=C1C(=O)[C@]23C[C@H]1CCC2[C@@]1(C)C(C[C@@H]3O)[C@](C)(C(=O)O)CC[C@@H]1O` (some centres undefined) the value was 12.6%; for `Cc1ccc(Cn2c(C)c(C(=O)NCc3ccccc3C(F)(F)F)sc2=O)cc1`, 4.56%.
In the case of `CCc1nc2ccc(C(=O)NCc3ccc(OC)cc3)cn2c1N(CC)Cc1cccc(Br)c1`, the inhibition is 4.42%.
For `Cc1ccccc1C1=NC(C(F)(F)F)(C(F)(F)F)c2c(n(-c3ccc(F)cc3)c(=O)[nH]c2=O)N1` the value was -7.19%.
With `COc1ccc(CC(NC(C)=O)C(=O)NC2CCN(C(=O)Nc3ccc(C#N)cc3)CC2)cc1OC` (centres undefined), the inhibition was -4.35%.
For `COCOCCn1cc(CN2CCS(=O)(=O)N(Cc3ccc(-c4ccc(OC)cc4)cc3)C(CC(C)C)C2=O)nn1` (centres undefined) the value was 1.43%.
For `COc1ccc(/C=C(\C#N)c2c[nH]c3ccccc23)cc1` the value was 52.1% (active); for `CCOCCC(=O)Nc1ccc2c(c1)c(=O)n(C)n2-c1ccc2ccccc2c1`, 34.9%; for `CN(C)C(=S)Nc1ccc(Br)cc1Cl`, 1.91%.
To `CCCN(CCC)c1nc2c(C)cccn2c(=O)c1/C=C1/SC(=S)N(Cc2ccco2)C1=O` belongs 146% (active).
Consider `COc1cc(NC(=O)c2ccc(-c3csc(C)n3)cc2)c(OC)cc1Cl`, for which the inhibition was 64% (active).
For `COc1ccc(NC(=O)ON=C2c3ccccc3-c3ccccc32)cc1` the value was -9.14%; for `CC(=O)Oc1ccc(Cn2c(C)c(C(=O)NCc3ccc(C#N)cc3)sc2=O)cc1`, 1.95%.
On to `NS(=O)(=O)c1cccc(NC(=O)COC(=O)/C=C/c2ccco2)c1`, for which the inhibition is 40.9%.
`C/C(=N\NC(=O)c1ccc2ccccc2c1)c1cccnc1`: the inhibition was -7.71%.
For `CCOC(=O)C1CCCN(C(=O)c2ccc(C)c(F)c2)CC1` (centres undefined) the value was -7.05%; for `CCOc1ccc(CCN2C(=S)N([C@@H](CC(C)C)CN3CCC[C@@H]3CN3C(=S)NC[C@@H]3Cc3ccc(O)cc3)C[C@@H]2Cc2ccc(O)cc2)cc1`, 1.22%; for `O=C(OC12CC3CC(CC(C3)C1)C2)c1ccc(NCc2cc(O)ccc2O)cc1`, 8.83%.
For `CC(=O)Nc1cccc(-c2cc(NC(C)=O)c3ncc(-c4ccccc4)n3c2)c1` the value was 18.3%; for `Cc1cccc(C(=O)NC2CCN(CC(=O)Nc3cccc(Cl)c3)CC2)c1`, -0.446%; for `CC1CCN(CC(=O)Nc2nccs2)CC1`, 50.9% (active).
To `COc1ccc(OC)c(NC(=O)COC(=O)Cc2ccsc2)c1` belongs 9.67%; to `O=C(Nc1ccc2oc(-c3ccc4ccccc4c3)nc2c1)c1cccs1`, 52.2% (active).
As for `COC(=O)c1cc(S(=O)(=O)N2CCN(c3cc(C)ccc3C)CC2)c[nH]1`, the inhibition is 51.4% (active).
To `COc1cc(OC)cc(C(=O)N[C@H](C(=O)NNC(=O)c2ccc(Br)cc2)C(C)C)c1` belongs 1.45%.
For the molecule `COc1ccc(-c2ccc(Nc3ccc(S(=O)(=O)N4CCCC4)cc3)nn2)cc1OC`, the inhibition was -7.98%.
To `CC(C)(C)NC(=O)COC(=O)c1cc(Br)ccc1Cl` belongs -3.23%; to `CC(=O)Nc1ccc(CNc2nc(NCCN(C)C)nc3cc(-c4ccccc4)sc23)cc1`, -16%.
For `CNc1cncc(-c2ccc(NS(C)(=O)=O)cc2)n1` the value was 21.1%; for `C#CCN(C[C@@H]1[C@@H](OC(=O)NC2CC2)[C@@H](OC(=O)NC2CC2)Cn2c(=O)ccc(=O)n21)S(=O)(=O)c1ccc(C)cc1`, -0.284%.
`COc1cccc(NC(=O)CSc2nnc(Cc3ccc(OC)c(OC)c3)o2)c1`: the inhibition is 60.1% (active).
To `NC(Cc1ccccc1)c1csc(Nc2cc(Oc3ccccc3)ncn2)n1` (centres undefined) belongs -3.02%.
To `O=C(NCCN1CCOCC1)c1ccccc1N1C(=O)[C@@H]2Cc3c([nH]c4ccccc34)C(c3cccc(Cl)c3)N2C1=O` (some centres undefined) belongs 2.4%; to `CC(C)(C)CC(=O)Nc1nc(C(N)Cc2ccc(C(F)(F)F)cc2)cs1` (centres undefined), -2.15%.
To `Cc1cc(Cl)ccc1-c1nc(NCCN(C)C)nc2ccsc12` belongs -1.21%.
In the case of `COc1ccc(-c2cc(C(F)(F)F)nc(S(C)(=O)=O)n2)cc1OC`, the inhibition is 90.1% (active).
In the case of `CCOC(=O)C1CCCN(C(=O)c2cc(-c3cccs3)oc2C)CC1` (centres undefined), the inhibition was -8.46%.
To `COc1ccc(C(C)(O)c2nc(-c3cc(F)cc(F)c3)cs2)cc1` (centres undefined) belongs -4.33%; to `CSCCC(c1nnnn1Cc1ccccc1)N1CCN(C/C=C/c2ccccc2)CC1` (centres undefined), -1.75%; to `Cc1cc(C)cc(C(=O)NCCN2CCOCC2)c1`, -5.07%.
To `Cc1ccc(CNC(=O)c2cccc3c2C(=O)c2ccc(N4CCC(C)CC4)cc2S3(=O)=O)cc1` belongs 111% (active); to `O=C(CN1C(=O)c2cccc3cccc1c23)Nc1ccccc1`, 2.82%; to `CCOC(=O)C1=CCC(c2ccc(F)cc2)N(S(=O)(=O)c2ccc(C)cc2)C1` (centres undefined), 24.4%.
For `CC1(C(=O)Nc2cccc3c2CCCC3)CCN1C(=O)CCc1ccc(Cl)cc1Cl` (centres undefined) the value was -0.855%.
With `COc1cc(NC(=O)c2ccccc2)c(OC)cc1NC(=O)Cc1ccccc1`, the inhibition is -4.83%.
To `COc1ccc(C(CNC(=O)COc2ccc([N+](=O)[O-])cc2)N2CCCCC2)cc1` (centres undefined) belongs 3.74%.

For the origin of these results see PubChem BioAssay AID602346 (Broad Institute, 2012).
